Laboratory results as given in PubChem BioAssay (NCI).
The panel holds about 83,000 compounds, 20% with a hit somewhere; the sample as a whole holds those more often.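 Negative percent growth values reflect cell death: -40 means 40% of the cells present at the start died, and -100 means all died.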 A number with no mark means an inactive call. The source made the active and inactive calls. Rule for the calls: active = growth percent below 10; inactive = the rest.

Legend:
Assay in all cases: NCI-60 one-dose screen, 48 h (100 = growth as untreated, 0 = no growth, -100 = all killed)
Conditions in all cases: 10 µM unless noted
SR leukemia = tested on: SR leukemia
RPMI-8226 leukemia = tested on: RPMI-8226 leukemia
OVCAR-8 ovarian = tested on: OVCAR-8 ovarian
OVCAR-5 ovarian = tested on: OVCAR-5 ovarian
OVCAR-4 ovarian = tested on: OVCAR-4 ovarian
SK-OV-3 ovarian = tested on: SK-OV-3 ovarian
IGROV1 ovarian = tested on: IGROV1 ovarian
OVCAR-3 ovarian = tested on: OVCAR-3 ovarian
HS 578T breast = tested on: HS 578T breast
NCI/ADR-RES ovarian = tested on: NCI/ADR-RES ovarian
T-47D breast = tested on: T-47D breast
BT-549 breast = tested on: BT-549 breast
MDA-MB-435 melanoma = tested on: MDA-MB-435 melanoma
SW-620 colon = tested on: SW-620 colon
MCF7 breast = tested on: MCF7 breast
HCT-116 colon = tested on: HCT-116 colon
HCC-2998 colon = tested on: HCC-2998 colon
KM12 colon = tested on: KM12 colon

| SMILES | growth (SR leukemia) | growth (RPMI-8226 leukemia) [%] | growth (OVCAR-8 ovarian) | growth (OVCAR-5 ovarian) [%] | growth (OVCAR-4 ovarian) | growth (SK-OV-3 ovarian) [%] | growth (IGROV1 ovarian) | growth (OVCAR-3 ovarian) | growth (HS 578T breast) | growth (NCI/ADR-RES ovarian) [%] | growth (T-47D breast) [%] | growth (BT-549 breast) [%] | growth (MDA-MB-435 melanoma) | growth (SW-620 colon) [%] | growth (MCF7 breast) | growth (HCT-116 colon) | growth (HCC-2998 colon) | growth (KM12 colon) [%] |
| --- | --- | --- | --- | --- | --- | --- | --- | --- | --- | --- | --- | --- | --- | --- | --- | --- | --- | --- |
| N#Cc1c(-c2ccccc2)cc(-c2ccccc2)n(CCCC(=O)O)c1=O | 91.8% | 103 | 51.3% | 104 | 102% | 105 | 99.4% | 112% | 107% | 99.8 | 89.1 | 83.6 | 104% | 105 | 60% | 93% | 103% | 103 |
| Nc1nc(Nc2ccccc2SSc2ccccc2Nc2nc(N)nc(-c3cccc(Cl)c3)n2)nc(-c2cccc(Cl)c2)n1 | 39.3% | 89.6 | 90.7% | 97.5 | 120% | 133 | 69.7% | 96.2% | 105% | 81.3 | 68.9 | 94.3 | 101% | 104 | 82.8% | 90.9% | 110% | 77 |
| COc1ccc(-c2ccc(O)c(C(=O)/C=C/c3cc(OC)c(OC)c(OC)c3)c2)cc1 | 56.2% | 24.7 | 71.8% | 106 | 79.6% | 77.6 | 78.3% | 93.7% | 113% | 69.9 | 67 | 90.4 | 64.6% | 88.6 | 64.2% | 68.8% | 100% | 79.9 |
| N/C(=N\C(N)=N\c1nc2ccccc2s1)c1ccnc(Cl)c1 | 18.9% | 15.2 | 39.5% | 57.9 | 79.1% | 48.5 | 37.2% | 4.62% (active) | 25.7% | 18.3 | 60.8 | 38 | -34.9% (active) | 16.8 | 31.5% | 31.7% | 62.7% | 32 |
| O=C(N/N=C/c1cccc(O)c1O)c1ccccc1 | 18.2% | 32.1 | 4.99% (active) | 30.1 | 4.38% (active) | 41.2 | 6.87% (active) | 16.2% | 66.1% | 11 | 15.5 | 31.3 | 28.8% | 33.5 | 3.07% (active) | 9.39% (active) | 8.51% (active) | 25.9 |
| COc1cc(/C=N/NC(=O)c2ccc(C(F)(F)F)nc2Nc2ccc(Cl)cc2C)ccc1O | -14.6% (active) | 26.8 | 46.7% | 57.5 | 27.2% | 44.3 | 25.1% | 30.4% | -15.1% (active) | 30.3 | 33.7 | 16 | 39.2% | 26.2 | 27.8% | 11.3% | 42.8% | 24.5 |
| Nc1nc(SCc2cccnc2)c2ncn(C3OC(CO)C(O)C3O)c2n1 (centres undefined) | 118% | 115 | 97.1% | 90.1 | 112% | 107 | 98.6% | 99.9% | 109% | 102 | 110 | 98.1 | 104% | 97.9 | 94.9% | 93.8% | 96.6% | 98.4 |
| CSc1nc(Nc2ccc(S(=O)(=O)Nc3ccon3)cc2)c(C#N)c(-c2ccc(Cl)cc2)n1 | -37.8% (active) | 71.3 | 95.7% | 106 | 113% | 108 | 96.6% | 122% | 106% | 102 | 97 | 90.5 | 97.9% | 70.5 | 94.3% | 65.8% | 94.4% | 104 |
